According to the supplement of paper PMC9023506:
Structures can show the parent of a compound that is named as a salt.

Test system: Danio rerio larvae (5 dpf)
Test: optomotor response to blue moving lines, difference vs DMSO (percentage points (treated minus DMSO)); higher = more of the behaviour than the DMSO vehicle control
Details: 10 µM; exposure time: 3 h pre-incubation + 3 h imaging
Description: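 5-dpf wild-type zebrafish larvae were imaged in 96-well plates. They were treated with 190 Tocris FDA-approved drugs at 10 µM (1 µl/ml DMSO) for 3 h before and 3 h during imaging at 28.5 °C, 48 larvae per drug. Automated image analysis gave % time moving and optomotor responses. Values are drug group mean minus DMSO vehicle mean (n=844), in percentage points, for 10 behaviours.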

Structure (SMILES)	optomotor response to blue moving lines
CCCCC(=O)N(Cc1ccc(-c2ccccc2-c2nnn[nH]2)cc1)[C@H](C(=O)O)C(C)C [Valsartan]	6.89
O=c1n(CCCN2CCN(c3cccc(Cl)c3)CC2)nc2ccccn12 [Trazodone hydrochloride]	6.49
CC1CNc2c(cccc2S(=O)(=O)N[C@@H](CCCNC(=N)N)C(=O)N2CC[C@@H](C)C[C@@H]2C(=O)O)C1 (stereo not given in full) [Argatroban]	4.3
CCc1ccc(CCOc2ccc(CC3SC(=O)NC3=O)cc2)nc1 (stereo not given) [Pioglitazone hydrochloride]	-1.78
NC(=O)c1ncn([C@@H]2O[C@H](CO)[C@@H](O)[C@H]2O)n1 [Ribavirin]	9.25
CN1CCC[C@@H]1CCO[C@](C)(c1ccccc1)c1ccc(Cl)cc1 [Clemastine fumarate]	22.4
CC(C)c1nc(N(C)S(C)(=O)=O)nc(-c2ccc(F)cc2)c1/C=C/[C@@H](O)C[C@@H](O)CC(=O)O [Rosuvastatin calcium]	10.7
O=C(O[C@@H]1C[C@@H]2C[C@H]3C[C@H](C1)N2CC3=O)c1c[nH]c2ccccc12 [Dolasetron mesylate]	0.622
Cc1ccc(NC(=O)c2ccc(CN3CCN(C)CC3)cc2)cc1Nc1nccc(-c2cccnc2)n1 [Imatinib mesylate]	-0.219
OCCN1C[C@H](O)[C@@H](O)[C@H](O)[C@H]1CO [Miglitol]	5.95
CCOc1ccccc1OCCN[C@H](C)Cc1ccc(OC)c(S(N)(=O)=O)c1 [Tamsulosin hydrochloride]	2.91
Cc1cn([C@H]2C=C[C@@H](CO)O2)c(=O)[nH]c1=O [Stavudine]	10
COc1ccc(C[C@@H](C)NC[C@H](O)c2ccc(O)c(NC=O)c2)cc1 [Arformoterol tartrate]	-4.26
N#Cc1ccc2[nH]cc(CCCCN3CCN(c4ccc5oc(C(N)=O)cc5c4)CC3)c2c1 [Vilazodone hydrochloride]	-5.66
CNCc1ccc(-c2[nH]c3cc(F)cc4c3c2CCNC4=O)cc1 [Rucaparib camsylate]	10.7
CN1CCN2c3ncccc3Cc3ccccc3C2C1 (stereo not given) [Mirtazapine]	-2.95
COCCc1ccc(OCC(O)CNC(C)C)cc1 (stereo not given) [Metoprolol tartrate]	10.9
CN(C)CC/C=C1/c2ccccc2COc2ccc(CC(=O)O)cc21 [Olopatadine hydrochloride]	-0.0571
Cc1ccsc1C(=CCCN1CCC[C@@H](C(=O)O)C1)c1sccc1C [Tiagabine hydrochloride]	24.1
O=C(O)C[C@H](O)C[C@H](O)/C=C/c1c(C2CC2)nc2ccccc2c1-c1ccc(F)cc1 [Pitavastatin calcium]	11

Structure (SMILES)	optomotor response to blue moving lines
COc1ccc([C@@H]2Sc3ccccc3N(CCN(C)C)C(=O)[C@@H]2OC(C)=O)cc1 [Diltiazem hydrochloride]	-5.83
Cc1cccc(CN2CCN(C(c3ccccc3)c3ccc(Cl)cc3)CC2)c1 (stereo not given) [Meclizine dihydrochloride]	-6.39
CC(C)c1ccc2oc3nc(N)c(C(=O)O)cc3c(=O)c2c1 [Amlexanox]	5.97
CC(C)(C(=O)O)c1ccc(C(O)CCCN2CCC(C(O)(c3ccccc3)c3ccccc3)CC2)cc1 (stereo not given) [Fexofenadine hydrochloride]	4.47
CC1(C)O[C@@H]2[C@@H](CO[C@@]3(COS(N)(=O)=O)OC(C)(C)O[C@@H]23)O1 [Topiramate]	-3.75
CC(CCc1ccc(O)cc1)NCCc1ccc(O)c(O)c1 (stereo not given) [Dobutamine hydrochloride]	-11.2
CN(C)CCc1c[nH]c2ccc(Cn3cncn3)cc12 [Rizatriptan benzoate]	3.13
CCCN(CCC)S(=O)(=O)c1ccc(C(=O)O)cc1 [Probenecid]	2.07
CCCc1nn(C)c2c(=O)[nH]c(-c3cc(S(=O)(=O)N4CCN(C)CC4)ccc3OCC)nc12 [Sildenafil citrate]	8.78
CC(C)C(=O)OCC(=O)[C@@]12O[C@H](C3CCCCC3)O[C@@H]1C[C@H]1[C@@H]3CCC4=CC(=O)C=C[C@]4(C)[C@H]3[C@@H](O)C[C@@]12C [Ciclesonide]	-2.62
NS(=O)(=O)Cc1noc2ccccc12 [Zonisamide]	3.89
O=C(Nc1c(Cl)cncc1Cl)c1ccc(OC(F)F)c(OCC2CC2)c1 [Roflumilast]	-1.76
CCOc1nc2cccc(C(=O)O)c2n1Cc1ccc(-c2ccccc2-c2nnn[nH]2)cc1 [Candesartan]	9.66
CCOC(=O)c1ncn2c1CN(C)C(=O)c1cc(F)ccc1-2 [Flumazenil]	11.4
CCC(=O)O[C@]1(C(=O)SCF)[C@H](C)C[C@H]2[C@@H]3C[C@H](F)C4=CC(=O)C=C[C@]4(C)[C@@]3(F)[C@@H](O)C[C@@]21C [Fluticasone propionate]	-10.1
COCCCOc1cc(C[C@@H](C[C@H](N)[C@@H](O)C[C@H](C(=O)NCC(C)(C)C(N)=O)C(C)C)C(C)C)ccc1OC [Aliskiren hemifumarate]	-5.15
CCOC(=O)C1=C(C)NC(C)=C(C(=O)OC)C1c1cccc(Cl)c1Cl (stereo not given) [Felodipine]	-5.26
CC(c1cc2ccccc2s1)N(O)C(N)=O (stereo not given) [Zileuton]	-7.52
CC(C)N(CCCCOCC(=O)NS(C)(=O)=O)c1cnc(-c2ccccc2)c(-c2ccccc2)n1 [Selexipag]	-1.72
CCOc1nc2cccc(C(=O)O)c2n1Cc1ccc(-c2ccccc2-c2noc(=O)[nH]2)cc1 [Azilsartan]	7.48
